In PubChem BioAssay AID2071 (Sanford-Burnham Center for Chemical Genomics, 2009):
Screen size: about 280,000 compounds; about 1,700 (0.61%) were called active. Rule as the data show it: active = inhibition mostly above about 24% (no sharp cut-off); inactive = mostly below about 32%. Many of the other results were omitted from the sample, so actives are more common in it than they were.

Experiment: NALP1 inflammasome inhibitors in reconstituted yeast, colorimetric, S. cerevisiae, triplicate retest (AID 2071)
Settings: S. cerevisiae NALP1/ASC/caspase-1 growth, X-gal OD620, 72 h, stronger effect = higher value

In the case of CCN1C(=NCC(C)C)N[C@@H](CCc2ccccc2)[C@H](C(=O)NCC(C)C)[C@H]1C, the inhibition (at 10 µM unless noted) is reported as -12.1% (inactive).

With CCC(CC)c1nnc(NC(=O)C2CCN(C(=O)c3ccco3)CC2)s1 the inhibition (at 10 µM unless noted) was -1% (inactive).

In the case of CC(=O)N1CCN(CC(C)(C)NS(=O)(=O)c2ccc(C)cc2)CC1, the inhibition (at 10 µM unless noted) is reported as -1% (inactive).

In the case of COc1ccc(NC(=O)c2sc3nc(C)nc(N4CCN(c5ccccn5)CC4)c3c2C)c(OC)c1, the inhibition (at 10 µM unless noted) is reported as -10.9% (inactive).

With CC1(C)CCSC(/C=C/c2ccccc2)=N1 the inhibition (at 10 µM) was 53.2% (active) and the inhibition (triplicate retest, at 20 µM) was 102%.

With CN(C)CCOC1c2ccccc2-c2ccccc21 the inhibition (at 10 µM unless noted) was 6% (inactive).

With CCCCCCCCCCOC(=O)Cn1c(COc2ccc(C)cc2)[n+](C)c2ccccc21 the inhibition (at 10 µM unless noted) was 24.8% (active).

For COc1cccc(OCC(=O)Nc2ccccc2C(N)=O)c1, the inhibition (at 10 µM unless noted) was 1.7% (inactive).

With CCCCOC(=O)Cn1c(=N)n(CCN(CC)CC)c2ccccc21 the inhibition (at 10 µM unless noted) was 2.6% (inactive).

In the case of CCCCOC(=O)Cn1c(=O)n(CC(=O)OCCCC)c2cc(C)ccc21, the inhibition (at 10 µM unless noted) is reported as -1% (inactive).

With CCCCCCCCCCOC(=O)Cn1c(COc2cccc(OC)c2)[n+](C)c2ccccc21 the inhibition (at 10 µM unless noted) was 36.3% (active).

With Cc1ccc(OCc2nc3ccccc3n2C)cc1 the inhibition (at 10 µM unless noted) was 33.1% (inactive).

In the case of O=C(Nc1cccc([N+](=O)[O-])c1)N1CCc2ccccc2C1, the inhibition (at 10 µM unless noted) is reported as 7.7% (inactive).

In the case of Oc1c(Cl)cc(Cl)cc1/C=N/c1ncn[nH]1, the inhibition (at 10 µM unless noted) is reported as 15.3% (inactive).

With CC/C(=N\NC(=O)c1c(C)nc2ccccn12)c1ccc(Cl)cc1 the inhibition (at 10 µM unless noted) was 8.5% (inactive).

In the case of CCOc1ccc(N(CC(=O)NCCOc2ccccc2OC)S(=O)(=O)c2ccccc2)cc1, the inhibition (at 10 µM unless noted) is reported as 3% (inactive).

In the case of CN(C)c1ccc(-c2nnc(-c3cccnc3)o2)cc1, the inhibition (at 10 µM unless noted) is reported as -3.5% (inactive).

In the case of O=C(NCc1cccc(C(F)(F)F)c1)c1cccc(S(=O)(=O)N2CCN(Cc3ccccc3)CC2)c1, the inhibition (at 10 µM unless noted) is reported as 9.8% (inactive).

For CCn1c(=O)c(C(=O)NCc2ccc3c(c2)OCO3)c(O)c2ccccc21, the inhibition (at 10 µM unless noted) was 4.6% (inactive).

With CC(O)C(NS(=O)(=O)c1ccc(Cl)cc1)C(=O)OCc1cc([N+](=O)[O-])cc2c1OCOC2 (stereo unspecified) the inhibition (at 10 µM unless noted) was 9.8% (inactive).

With Nc1ccccc1SCc1cc([N+](=O)[O-])cc2c1OCOC2 the inhibition (at 10 µM unless noted) was 23.8% (active).

In the case of CCS(=O)(=O)c1cc([N+](=O)[O-])c(Sc2ccccc2N)s1, the inhibition (at 10 µM unless noted) is reported as 6.4% (inactive).

With O=S(=O)(NC1CC1)c1ccc(F)c(F)c1 the inhibition (at 10 µM unless noted) was 3% (inactive).

For CN(C)[C@@H]1C(=O)C(C(N)=O)=C(O)[C@@]2(O)C(=O)C3=C(O)c4c(O)ccc(Cl)c4[C@@H](O)[C@H]3C[C@@H]12, the inhibition (at 10 µM unless noted) was 136% (active).

For O=C(N/N=C/c1ccccn1)c1cccc(NC(=O)c2ccc(Cl)cc2)c1, the inhibition (at 10 µM unless noted) was 8.8% (inactive).

For S=C(NCCCc1ccccc1)Nc1ccc(Br)cc1, the inhibition (at 10 µM unless noted) was 13% (inactive).

For COc1ccc(C(=O)C2CCCN(C(=O)c3ccc(OC)o3)C2)c(C)c1 (stereo unspecified), the inhibition (at 10 µM unless noted) was 14.5% (inactive).

With CCC(=O)Nc1cc(C(F)(F)F)ccc1N1CCCC1 the inhibition (at 10 µM unless noted) was 9% (inactive).

In the case of CC(C)CC(=O)Nc1cc(C(F)(F)F)ccc1N1CCOCC1, the inhibition (at 10 µM unless noted) is reported as 39.4% (active).

In the case of CC(Sc1nncn1C)C(=O)Nc1cc(C(F)(F)F)ccc1N1CCOCC1 (stereo unspecified), the inhibition (at 10 µM unless noted) is reported as 6.8% (inactive).

With CC(=O)c1ccc(NC(=O)c2cc(-c3cccs3)on2)cc1 the inhibition (at 10 µM unless noted) was 27.2% (inactive).

For CCN(CC)CCN(C(=O)c1ccc(S(=O)(=O)N2CCOCC2)cc1)c1nc2cc3c(cc2s1)OCCO3, the inhibition (at 10 µM unless noted) was 6.8% (inactive).

In the case of CN(C)CCCN(C(=O)c1ccc(S(=O)(=O)N2CCCc3ccccc32)cc1)c1nc2ccc(F)cc2s1, the inhibition (at 10 µM unless noted) is reported as 33.1% (inactive).

In the case of CN(C)CCCN(C(=O)c1ccc(S(=O)(=O)N2CCCCCC2)cc1)c1nc2ccc(Br)cc2s1, the inhibition (at 10 µM unless noted) is reported as 40.2% (active).

With O=C(N/N=C/c1ccccc1O)C1CCCC1 the inhibition (at 10 µM unless noted) was -5.6% (inactive).

For COc1ccc(N(C)S(=O)(=O)c2ccc3c(c2)CC(C)N3C(=O)C2CC2)c(OC)c1 (stereo unspecified), the inhibition (at 10 µM unless noted) was 10.4% (inactive).

For O=C(Nc1ccc(NC(=O)c2cccs2)cn1)c1ccco1, the inhibition (at 10 µM unless noted) was -12.5% (inactive).

With O=C(Nc1ccnc(-c2ccncc2)n1)c1cccs1 the inhibition (at 10 µM unless noted) was 37.8% (active).

In the case of O=C(Nc1ccccc1)c1ccc(NC(=O)c2cccs2)cc1, the inhibition (at 10 µM unless noted) is reported as 1.7% (inactive).

With COCC(=O)Nc1ccc(Br)cc1 the inhibition (at 10 µM unless noted) was -1.1% (inactive).

In the case of CN1C(CC(=O)Nc2ccc(Br)cc2)c2ccccc2CC1(C)C (stereo unspecified), the inhibition (at 10 µM unless noted) is reported as 34.1% (active).

With CN1CCN(NC(=O)Nc2ccc(Br)cc2)CC1 the inhibition (at 10 µM unless noted) was 9.6% (inactive).

With CC(C)Sc1ncnc2c1cnn2-c1ccccc1 the inhibition (at 10 µM unless noted) was 13.3% (inactive).

In the case of Cc1nonc1NC(=O)c1oc2ccccc2c1C, the inhibition (at 10 µM unless noted) is reported as 15.3% (inactive).

In the case of COC(=O)c1cc(C(=O)OC)cc(N2C(=O)CC(N3CCN(c4ccccc4)CC3)C2=O)c1 (stereo unspecified), the inhibition (at 10 µM unless noted) is reported as 9.3% (inactive).

With Cc1cccc(N2C(=O)CC(SC(N)=Nc3ccccc3)C2=O)c1 (stereo unspecified) the inhibition (at 10 µM unless noted) was 3% (inactive).

With COC(=O)c1ccccc1SC1CC(=O)N(c2cccc(C)c2)C1=O (stereo unspecified) the inhibition (at 10 µM) was 74.7% (active) and the inhibition (triplicate retest, at 20 µM) was 89.6%.

With CC(=O)c1ccc(N2Cc3ccccc3C2)cc1 the inhibition (at 10 µM unless noted) was 23% (inactive).

With COC(=O)c1ccc(NC(=O)CSc2nncn2-c2cccnc2)cc1 the inhibition (at 10 µM unless noted) was 12.6% (inactive).

With COc1ccc(/C=C2\SC(=S)N(CCCC(=O)NC3CCCC3)C2=O)cc1OC the inhibition (at 10 µM unless noted) was 12.9% (inactive).

With Cc1nc(-c2ccccc2)sc1C(=O)/C=C/N(C)C the inhibition (at 10 µM unless noted) was 32.3% (active).

For Cc1ccc(SCC(=O)c2sc(-c3ccccc3)nc2C)cc1, the inhibition (at 10 µM unless noted) was 30.2% (inactive).

In the case of CN(C)/C=C/C(=O)c1ccccc1F, the inhibition (at 10 µM unless noted) is reported as 27.1% (inactive).

For CCCc1cc(=O)oc2c(C)c(OCC(=O)Nc3ccccn3)ccc12, the inhibition (at 10 µM unless noted) was 16.1% (inactive).

For COc1cc(/C=C/C(=O)N2CCc3ccccc3C2)cc(OC)c1OC, the inhibition (at 10 µM unless noted) was 10.3% (inactive).

For COc1ccc(OC)c(C(=O)NC(CC(N)=O)c2ccc(N3CCC(N4CCCCC4)CC3)c([N+](=O)[O-])c2)c1 (stereo unspecified), the inhibition (at 10 µM unless noted) was 11.6% (inactive).

In the case of Cc1ccc(S(=O)(=O)n2cnc3ccccc32)c(C)c1, the inhibition (at 10 µM unless noted) is reported as 40.9% (active).

With COc1ccc(S(=O)(=O)n2cnc3ccccc32)c(C)c1 the inhibition (at 10 µM unless noted) was 2.2% (inactive).

For Cc1ccc(C)c(S(=O)(=O)n2cnc3ccccc32)c1, the inhibition (at 10 µM unless noted) was 1.1% (inactive).

With CC1CN(C(=O)c2cc(COc3c(F)cccc3F)on2)CCN1C (stereo unspecified) the inhibition (at 10 µM unless noted) was -3.5% (inactive).

In the case of Cc1ccc(CNC(=O)CCS(=O)(=O)c2ccc3c(c2)CC(C)N3C(=O)C2CC2)o1 (stereo unspecified), the inhibition (at 10 µM unless noted) is reported as 20.6% (inactive).

For O=C(NCC1CCCO1)/C(=C/c1ccc(Cl)cc1)NC(=O)c1ccccc1 (stereo unspecified), the inhibition (at 10 µM unless noted) was 22.3% (inactive).

With O=C(NC(=O)c1ccccc1)NC(=O)c1ccccc1 the inhibition (at 10 µM unless noted) was -6% (inactive).

For N#C/C(=C/c1ccc(Cl)cc1)NC(=O)c1ccccc1, the inhibition (at 10 µM unless noted) was 43.3% (active).

For O=C(Nc1ccccc1Cl)NC1(C(=O)N2CCOCC2)CCCCC1, the inhibition (at 10 µM unless noted) was 7.4% (inactive).

For CC1CCC2(CC1)NC(=O)N(CC(=O)c1ccc3c(c1)OCO3)C2=O (stereo unspecified), the inhibition (at 10 µM unless noted) was 9% (inactive).

With Cc1occc1C(=O)N/N=C/c1ccc(-c2cccc([N+](=O)[O-])c2)o1 the inhibition (at 10 µM unless noted) was 11.5% (inactive).

For CC[C@H]1OC(=O)[C@H](C)[C@@H](O[C@H]2C[C@@](C)(OC)[C@@H](O)[C@H](C)O2)[C@H](C)[C@@H](O[C@@H]2O[C@H](C)C[C@H](N(C)C)[C@H]2O)[C@](C)(O)C[C@@H](C)[C@@H]2N[C@@H](COCCOC)O[C@H]([C@H]2C)[C@]1(C)O, the inhibition (at 10 µM unless noted) was 75.2% (active).

For CCn1c(SCc2cccc(C(=O)O)c2)nnc1-c1ccc(Cl)cc1, the inhibition (at 10 µM unless noted) was 7.1% (inactive).

With CCN1/C(=C/c2ccc3ccc(C)cc3[n+]2CC)Sc2ccccc21 the inhibition (at 10 µM) was 87.1% (active) and the inhibition (triplicate retest, at 20 µM) was 107%.

In the case of CCN1/C(=C\c2ccc3ccccc3[n+]2CC)Sc2cc(C)ccc21, the inhibition (at 10 µM) is reported as 77.1% (active) and the inhibition (triplicate retest, at 20 µM) is reported as 81.9%.

For CCN1CCN(CCNC(=O)c2ccc(/C=C3/Sc4ccccc4N(Cc4cccc(C)c4)C3=O)cc2)CC1, the inhibition (at 10 µM unless noted) was 12.2% (inactive).

In the case of CCN1/C(=C/C(=S)Nc2ccccc2)Sc2ccccc21, the inhibition (at 10 µM unless noted) is reported as 27.1% (inactive).

For CCCN1CCn2c3c(c4cc(Br)ccc42)CCCC31 (stereo unspecified), the inhibition (at 10 µM unless noted) was 15.4% (inactive).

In the case of CCN(C(=O)CN1C(=O)/C(=C/c2ccc(F)cc2)SC1=S)C1CCS(=O)(=O)C1 (stereo unspecified), the inhibition (at 10 µM unless noted) is reported as 4.8% (inactive).

For COc1ccc(C(=O)N2CCCCC2C(=O)Nc2ccc(-n3nc(C)cc3C)cc2)o1 (stereo unspecified), the inhibition (at 10 µM unless noted) was 8.7% (inactive).

For Cc1snc(SCc2c(F)cccc2Cl)c1C#N, the inhibition (at 10 µM unless noted) was 6.1% (inactive).

In the case of CCC(=C/c1sc2ccc3ccccc3c2[n+]1C)/C=C1\Sc2ccc3ccccc3c2N1C, the inhibition (at 10 µM unless noted) is reported as 42.3% (active).

In the case of COc1ccc(/C=N/Nc2ccccc2C(=O)O)cc1, the inhibition (at 10 µM unless noted) is reported as 10.9% (inactive).

With CCNC(=O)Nc1ccc(S(=O)(=O)Nc2cnc(C)nc2C)cc1 the inhibition (at 10 µM unless noted) was 18.5% (inactive).

For CCOc1ccccc1/C=N/Nc1nc2ccccc2o1, the inhibition (at 10 µM unless noted) was 14.3% (inactive).

With COc1ccccc1CCNC(=O)C1CCN(C(=O)/C=C/c2ccccc2)CC1 the inhibition (at 10 µM unless noted) was 16.7% (inactive).
